The assay has as its system Aedes aegypti larvae. The assay is described as follows: larval motility relative to same well at 0 h (fraction); higher = more motile (less active compound), active = 0.4 or less. To be noted: 10 µM. The method in brief:
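Relative motility is the score of a well divided by its own score at the first recording. Movies were made with INVAPP at 0, 2 and 24 h, each having 200 frames at 100 ms intervals. Larvae of Aedes aegypti, from 18–24 h hatches in pond salt solution with yeast at 25 °C, sat at about 10 per well (100 µL) in 96-well plates with compounds at 10 µM and 1% v/v DMSO. Solvent and larvicide control wells were included on every plate, and values are medians of three independent larval batches.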

A number with no mark means an inactive call.

Turning to `O=C(Nc1cccc(C2=NCCN2)c1)c1ccc(-c2ccc(C(=O)Nc3cccc(C4=NCCN4)c3)cc2)cc1`, the larval motility runs as follows: (2 h) 0.648; (24 h) 0.961.
The matching figures for `O=C(O)C(Cc1c[nH]c2ccccc12)N1C(=O)c2ccccc2C1=O` (stereo unspecified): 1.75 and 1.18.
As to `Cc1cc(CCOc2c(C)cc(-c3nnn(C)n3)cc2C)on1`, the larval motility runs as follows: (2 h) 0.857; (24 h) 0.768.
In the same order, the values of `Nc1nc(NC2Cc3ccc(F)cc3C2)nc(N2CCCCC2)n1` (stereo unspecified) are 0.662 and 0.628.
The matching figures for `O=C(Nc1ccccc1C(=O)O)c1cccc(Oc2ccccc2)c1`: 0.522 and 1.44.
On to `Cc1nc(Nc2ccc(F)cc2)nc(N2CCc3ccccc3C2C)c1C` (stereo unspecified), for which the larval motility is 0.774 (2 h) and 0.644 (24 h).
In the same order, the values of `CSc1ccc2c(c1)C(N1CCN(C)CC1)Cc1ccccc1S2` (stereo unspecified) are 1.08 and 0.827.
`COc1cc(NS(=O)(=O)c2ccc(C)cc2)c2ncccc2c1`: the larval motility (2 h) was 0.89 and the larval motility (24 h) was 0.666.
In the case of `COc1cc(Cc2cnc(N)nc2N)cc(OC)c1OC`, the larval motility was 0.864 (2 h) and 0.829 (24 h).
With `O=C(O)/C=C/C=C/c1cccc(Oc2cc(Cl)cc(Cl)c2)c1`, the larval motility by setting is: (2 h) 1.55; (24 h) 0.995.
With `CC(C)=CCC/C(C)=C/CNCCNC1C2CC3CC(C2)CC1C3` (stereo unspecified), the larval motility reads like this: (2 h) 0.85; (24 h) 0.924.
The matching figures for `Cc1[nH]c2ccccc2c1CCNCc1ccc(/C=C/C(=O)NO)cc1`: 1.05 and 1.18.
In the same order, the values of `CC(C)(C)NC(=O)[C@@H]1CN(Cc2cnc3occc3c2)CCN1C[C@@H](O)C[C@@H](Cc1ccccc1)C(=O)N[C@H]1c2ccccc2C[C@H]1O` are 0.857 and 0.932.
In the same order, the values of `N[C@H](CCC(=O)N[C@@H](Cc1c[nH]c2ccccc12)C(=O)O)C(=O)O` are 0.936 and 0.838.
Regarding `CC(C)(C)OC(=O)NCc1ccc(C(=O)N[C@H]2CCOC2=O)cc1`, the larval motility reads like this: (2 h) 0.701; (24 h) 0.769.
Take `CN1CCN(Cc2ccc(-c3cnc4[nH]cc(-c5ccc6[nH]ccc6c5)c4c3)cc2)CC1`: the larval motility runs as follows: (2 h) 0.696; (24 h) 0.967.
In the same order, the values of `COc1ccc(NC(=O)CC2Sc3ncnn3C2=O)cc1` (stereo unspecified) are 0.728 and 0.333 (active).
Take `COC(=O)Nc1nc2cc(Sc3ccccc3)ccc2[nH]1`: the larval motility (2 h) is 0.997 and the larval motility (24 h) was 0.306 (active).
In the same order, the values of `C=C[C@]1(C)C[C@@H](OC(=O)CS[C@@H]2C[C@H]3CC[C@@H](C2)N3C)[C@]2(C)[C@H](C)CC[C@]3(CCC(=O)[C@H]32)[C@@H](C)[C@@H]1O` are 0.606 and 0.545.
The matching figures for `O=C(O)c1cc(-c2ccc(Br)cc2)nc2ccc(Cl)cc12`: 1.05 and 0.76.
In the same order, the values of `CCc1c(OCC2CCC2)c2cc(F)ccc2[nH]c1=O` are 1.07 and 1.08.
Take `COc1ccc(NC(=O)c2cc3ccccn3n2)cc1`: the larval motility reads like this: (2 h) 0.48; (24 h) 0.782.
In the same order, the values of `O=S(=O)(NCB(O)O)c1ccc(-c2nnn[nH]2)cc1C(F)(F)F` are 0.999 and 1.46.
The matching figures for `Cc1c[nH]c(=O)nc1NCc1ccccc1`: 1.16 and 0.91.
The matching figures for `NCCCc1ccccc1C(=O)Nc1ncc([N+](=O)O)s1`: 0.869 and 0.646.
For `OC(Cn1cncn1)(Cn1cncn1)c1ccc(F)cc1F`, the larval motility runs as follows: (2 h) 1.05; (24 h) 0.875.
In the same order, the values of `CCCCc1ccc(-c2nc(C)c(C(=O)OC)s2)cc1` are 1.33 and 0.97.
The matching figures for `CN(C)[C@@H]1C(=O)C(C(N)=O)=C(O)[C@@]2(O)C(=O)C3=C(O)c4c(O)c(NC(=O)CN5CCCC5)cc(F)c4C[C@H]3C[C@@H]12`: 0.841 and 1.78.
In the same order, the values of `CC[C@H]1OC(=O)[C@H](C)[C@@H](O[C@H]2C[C@@](C)(OC)[C@@H](O)[C@H](C)O2)[C@H](C)[C@@H](O[C@@H]2O[C@H](C)C[C@H](N(C)C)[C@H]2O)[C@](C)(O)C[C@@H](C)C(=O)[C@H](C)[C@@H](O)[C@]1(C)O` are 1.03 and 0.824.
On to `Clc1cccc(-c2nnc(-c3ccccc3)o2)c1`, for which the larval motility by setting is: (2 h) 0.402; (24 h) 0.691.
On to `Cc1cc(C)n2nc(C(=O)NS(=O)(=O)c3c(C)cccc3OC(F)(F)F)nc2n1`, for which the larval motility is, setting by setting: (2 h) 1.04; (24 h) 1.13.
Turning to `CC(=O)NC[C@H]1CN(c2ccc(N3CCSCC3)c(F)c2)C(=O)O1`, the larval motility was 0.531 (2 h) and 1.07 (24 h).
The matching figures for `O=S(=O)(Nc1ccc(O)cc1)c1cccc2cccnc12`: 1.06 and 0.629.
The matching figures for `COc1ccc(SCC(=O)N2c3ccccc3Sc3ccccc32)cc1`: 0.631 and 1.01.
The matching figures for `O=C(O)c1ccc(-c2ccc(O[C@H]3O[C@H](CO)[C@@H](O)[C@H](O)[C@@H]3O)cc2)cc1`: 0.798 and 1.22.
In the case of `CC(C)c1ccc(COc2cccc(-c3cc(S(C)=O)c(C#N)c(=O)[nH]3)c2)cc1` (stereo unspecified), the larval motility was 0.682 (2 h) and 0.447 (24 h).
The matching figures for `CN1CCN(c2ccc3[nH]c(-c4ccc5[nH]c(-c6ccc(O)cc6)nc5c4)nc3c2)CC1`: 0.732 and 1.11.
Regarding `CC(C)Cn1c(=O)n(C)c(=O)c2c(-c3cncn3C)n(Cc3cccc4ccccc34)nc21`, the larval motility by setting is: (2 h) 0.612; (24 h) 0.874.

These data come from the supplement of paper PMC8540655.
